Test results published in PubChem BioAssay.
A number with no mark means an inactive call. Active and inactive are the calls of the source.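 How the source made its calls: active means thallium flux through the channel raised or lowered by more than 3 SD from vehicle-only wells, actives on both sides; inactive means the rest.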

What follows are compounds tested on R275C/beta4 (assay: BK channel mutant inhibitors and activators – cell-based, U2OS BacMam, thallium flux, beta subunits, selectivity assay, profiling panel (AID 1259406;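 further: initial slope of Thallos dye fluorescence rise after thallium is added; log ratio against the mean of 0.3% DMSO vehicle wells on the same plate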)). Conditions: U2OS BacMam BK variants, at 30 µM.
Compound `COC(=O)[C@H](c1ccccc1Cl)N1CCc2sccc2C1` has a log fold change Tl+ flux of -0.038. `COc1ccc(/C=C/C(=O)Nc2ccccc2C(=O)O)cc1OC` gave a log fold change Tl+ flux of -0.0078. `CC1=C(/C=C/C(C)=C/C=C/C(C)=C\C(=O)O)C(C)(C)CCC1` was tested, and the log fold change Tl+ flux was 0.00975. In the case of `Cc1cccc(C)c1NC(=O)C1CCCCN1C` (stereo not drawn), the log fold change Tl+ flux is reported as -0.0225. In the case of `CN(C)c1nc(N(C)C)nc(N(C)C)n1`, the log fold change Tl+ flux is reported as -0.000902. In the case of `CC[C@H]1OC(=O)[C@H](C)[C@@H](O[C@H]2C[C@@](C)(OC)[C@@H](O)[C@H](C)O2)[C@H](C)[C@@H](O[C@@H]2O[C@H](C)C[C@H](N(C)C)[C@H]2O)[C@](C)(OC)C[C@@H](C)C(=O)[C@H](C)[C@@H](O)[C@]1(C)O`, the log fold change Tl+ flux is reported as -0.0137. In the case of `CNCCC(Oc1ccc(C(F)(F)F)cc1)c1ccccc1` (stereo not drawn), the log fold change Tl+ flux is reported as 0.301 (active). `CS(=O)(=O)c1ccc(C2=C(c3ccccc3)C(=O)OC2)cc1` gave a log fold change Tl+ flux of 0.00682. `Cc1occc(=O)c1O` gave a log fold change Tl+ flux of -0.00174. `Nc1ncnc2c1ncn2[C@@H]1O[C@H](CO)[C@@H](O)[C@@H]1O` showed a log fold change Tl+ flux of 0.00861. `CC(C)NCC(O)COc1ccc(CC(N)=O)cc1` (stereo not drawn) gave a log fold change Tl+ flux of 0.0424. Compound `C[N+]1(C)CCCC(OC(=O)C(O)(c2ccccc2)c2ccccc2)C1` (stereo not drawn) has a log fold change Tl+ flux of 0.0435. For `CC(C)NCC(O)COc1cccc2ccccc12` (stereo not drawn), the log fold change Tl+ flux was 0.00549. Work on `CCc1ccc(CCOc2ccc(CC3SC(=O)NC3=O)cc2)nc1` (stereo not drawn) yielded a log fold change Tl+ flux of -0.028. For `CCCCC(=O)N(Cc1ccc(-c2ccccc2-c2nn[nH]n2)cc1)[C@H](C(=O)O)C(C)C`, the log fold change Tl+ flux was 0.0104. `C[C@H]1COc2c(N3CCN(C)CC3)c(F)cc3c(=O)c(C(=O)O)cn1c23` showed a log fold change Tl+ flux of -0.0147. `O=[N+]([O-])c1cccc2cn[nH]c12` was tested, and the log fold change Tl+ flux was 0.0112. With `COc1ccc(-c2cc(=O)c3c(OC)c(OC)c(OC)c(OC)c3o2)cc1OC` the log fold change Tl+ flux was -0.242 (active). Compound `CC(C(=O)O)c1ccc(-c2ccccc2)c(F)c1` (stereo not drawn) has a log fold change Tl+ flux of 0.0279.

The compounds below were run on R275C/Slo1WT/beta2 in the same assay as above. Conditions: U2OS BacMam BK variants, at 30 µM.
`COC(=O)[C@H](c1ccccc1Cl)N1CCc2sccc2C1` showed a log fold change Tl+ flux of -0.0324. With `COc1ccc(/C=C/C(=O)Nc2ccccc2C(=O)O)cc1OC` the log fold change Tl+ flux was 0.0419. `CC1=C(/C=C/C(C)=C/C=C/C(C)=C\C(=O)O)C(C)(C)CCC1` showed a log fold change Tl+ flux of 0.0252. With `Cc1cccc(C)c1NC(=O)C1CCCCN1C` (stereo not drawn) the log fold change Tl+ flux was -0.0173. Compound `CN(C)c1nc(N(C)C)nc(N(C)C)n1` has a log fold change Tl+ flux of 0.0129. `CC[C@H]1OC(=O)[C@H](C)[C@@H](O[C@H]2C[C@@](C)(OC)[C@@H](O)[C@H](C)O2)[C@H](C)[C@@H](O[C@@H]2O[C@H](C)C[C@H](N(C)C)[C@H]2O)[C@](C)(OC)C[C@@H](C)C(=O)[C@H](C)[C@@H](O)[C@]1(C)O` was tested, and the log fold change Tl+ flux was -0.00092. `CNCCC(Oc1ccc(C(F)(F)F)cc1)c1ccccc1` (stereo not drawn) gave a log fold change Tl+ flux of 0.0335. `CS(=O)(=O)c1ccc(C2=C(c3ccccc3)C(=O)OC2)cc1` showed a log fold change Tl+ flux of 0.00403. In the case of `Cc1occc(=O)c1O`, the log fold change Tl+ flux is reported as 0.0112. `Nc1ncnc2c1ncn2[C@@H]1O[C@H](CO)[C@@H](O)[C@@H]1O` was tested, and the log fold change Tl+ flux was 0.0175. Compound `CC(C)NCC(O)COc1ccc(CC(N)=O)cc1` (stereo not drawn) has a log fold change Tl+ flux of 0.0165. For `C[N+]1(C)CCCC(OC(=O)C(O)(c2ccccc2)c2ccccc2)C1` (stereo not drawn), the log fold change Tl+ flux was 0.0306. `CC(C)NCC(O)COc1cccc2ccccc12` (stereo not drawn) was tested, and the log fold change Tl+ flux was -0.0153. `CCc1ccc(CCOc2ccc(CC3SC(=O)NC3=O)cc2)nc1` (stereo not drawn) gave a log fold change Tl+ flux of -0.0116. `CCCCC(=O)N(Cc1ccc(-c2ccccc2-c2nn[nH]n2)cc1)[C@H](C(=O)O)C(C)C` gave a log fold change Tl+ flux of 0.0346. `C[C@H]1COc2c(N3CCN(C)CC3)c(F)cc3c(=O)c(C(=O)O)cn1c23` was tested, and the log fold change Tl+ flux was 0.0224. In the case of `O=[N+]([O-])c1cccc2cn[nH]c12`, the log fold change Tl+ flux is reported as -0.00893. `COc1ccc(-c2cc(=O)c3c(OC)c(OC)c(OC)c(OC)c3o2)cc1OC` was tested, and the log fold change Tl+ flux was -0.0213. For `CC(C(=O)O)c1ccc(-c2ccccc2)c(F)c1` (stereo not drawn), the log fold change Tl+ flux was 0.0126.
